# ABHD5 PLIN5 PPI = ABHD5-PLIN5 interaction inhibitors, primary screen, cell lysate, split luciferase complementation, luminescence | Split G. princeps luciferase complementation, 4 h | inhibition, % at 4 µM | 360,000 compounds, 0.78% hits | AID 602281, 2012;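 active = inhibition above the mean inhibition across every tested compound plus 3 SD, cut at about 22% in these data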
# LEDGF integ inh = blockers of LEDGF/p75-dependent integrase strand transfer – biochemical, TR-FRET, high throughput, primary screen | HIV-1 integrase (with human LEDGF/p75) | TR-FRET IN-LEDGF/p75 DNA integration, Eu/Cy5 | inhibition, % at 3.7 µM | 370,000 compounds, 0.64% hits;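 active = inhibition above the screen-wide mean plus 3 SD, cut at about 13% in these data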;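 also: signal is the Cy5 over europium emission ratio at 671 and 618 nm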
# PRMT1 FP inh = PRMT1 methyltransferase inhibitors, primary screen, biochemical, fluorescence polarization; inhibition, % at 2.79 µM; 370,000 compounds, 1.3% hits; recombinant PRMT1, activity-based probe fluorescence polarization;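 active = inhibition above about 21% made by adding two undisclosed values, limit read from the data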
# UHRF1 binding = UHRF1 methylated DNA binding inhibitors, primary screen, counter-screen for MBD2 inhibitor project, biochemical, TR-FRET, human UHRF1, single concentration; UHRF1 binding to methylated oligo; inhibition, % at 4.4 µM; 370,000 compounds, 0.75% hits; AID 687016, 2013; in the data active = inhibition above about 21%;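 also: UHRF1 SRA domain binding a hemimethylated CpG hairpin DNA probe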
# Target sequence (Q96T88 whole entry, looked up, the tested form may be a part): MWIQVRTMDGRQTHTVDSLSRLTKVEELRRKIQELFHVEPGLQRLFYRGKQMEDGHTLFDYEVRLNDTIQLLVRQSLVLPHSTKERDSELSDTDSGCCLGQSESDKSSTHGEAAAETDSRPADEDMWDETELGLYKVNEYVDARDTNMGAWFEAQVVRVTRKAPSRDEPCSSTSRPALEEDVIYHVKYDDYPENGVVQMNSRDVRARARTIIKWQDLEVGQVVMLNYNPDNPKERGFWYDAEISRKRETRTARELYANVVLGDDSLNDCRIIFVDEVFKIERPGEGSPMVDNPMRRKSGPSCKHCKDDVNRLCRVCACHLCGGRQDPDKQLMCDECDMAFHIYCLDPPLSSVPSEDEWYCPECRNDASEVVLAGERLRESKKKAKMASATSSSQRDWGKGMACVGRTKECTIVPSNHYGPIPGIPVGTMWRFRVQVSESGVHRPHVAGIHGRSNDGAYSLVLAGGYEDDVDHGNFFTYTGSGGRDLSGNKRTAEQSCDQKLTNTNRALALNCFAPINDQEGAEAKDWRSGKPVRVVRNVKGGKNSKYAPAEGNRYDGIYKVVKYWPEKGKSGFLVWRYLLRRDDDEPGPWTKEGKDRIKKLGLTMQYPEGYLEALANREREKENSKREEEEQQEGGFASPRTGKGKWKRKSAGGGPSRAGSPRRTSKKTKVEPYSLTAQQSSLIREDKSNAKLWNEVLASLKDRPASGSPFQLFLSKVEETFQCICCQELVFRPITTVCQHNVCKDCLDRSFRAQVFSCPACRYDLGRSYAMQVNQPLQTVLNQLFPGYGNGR
# MBD2 inh = inhibitors of MBD2 binding to methylated DNA, primary screen, biochemical, TR-FRET, DNA-binding domain, human | Methyl-CpG-binding domain protein 2 (Homo sapiens), Q9UBB5 | MBD2 binding to methylated oligonucleotide | inhibition, % at 4.4 µM | 370,000 compounds, 0.31% hits | AID 686964, 2013; in the data active = inhibition above about 13%
# rCAG RNA binder = binders of r(CAG) RNA repeats, primary screen, biochemical, fluorescence; r(CAG) RNA repeat, TO-PRO-1 dye displacement fluorescence; inhibition, % at 3 µM; 370,000 compounds, 1.3% hits;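 active = inhibition above the plate cutoff, the mean of all test compounds on that plate plus 3 SD, cut at about 35% in these data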;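 also: higher means more dye released from RNA so lower well fluorescence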
# ABHD5 PLIN5 conf = ABHD5-PLIN5 interaction inhibitors, confirmation, biochemical, luminescence | inhibition, % at 4 µM | AID 651612, 2012 | 2,200 compounds, 67% hits | shares compounds with ABHD5 PLIN5 PPI; in the data active = inhibition above about 23%
# HNF4 counter = HNF4 dimerization inhibitors, counter-screen for ABHD5-PLIN5 interaction inhibitor project, biochemical, split-luciferase complementation, luminescence; inhibition, % at 4 µM; 2,200 compounds, 77% hits; shares compounds with ABHD5 PLIN5 PPI;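 active = mean inhibition across replicate wells exceeding the computed hit threshold, cut at about 13% in these data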;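 also: light from luciferase halves that rejoin when HNF4 fusion proteins dimerize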
# Hits are given with their value; n = inactive; x = no result shown. A selection: hits, their analogues and other compounds. The true share with any hit is near 4.1%.
SMILES,ABHD5 PLIN5 PPI,LEDGF integ inh,PRMT1 FP inh,UHRF1 binding,MBD2 inh,rCAG RNA binder,ABHD5 PLIN5 conf,HNF4 counter
COc1cc(/C=C(\C#N)C(=O)NC(C)C)ccc1OCc1ccc(C(=O)O)cc1,n,n,n,n,n,n,x,x
CCn1c(=O)cc(C(=O)OC)sc1=Nc1ccc(F)c(F)c1,27,n,n,n,n,n,59,40
Cc1cc(C)n(/C(=C/N(C)C)C(=O)c2ccccc2)n1,n,n,n,n,n,n,x,x
CCCCCCC=C1CCC(CN2CCCC2)C1=O (configuration not stated),25,n,n,n,n,n,84,28
CCCCc1ccc2nc(NC(=O)c3cccs3)sc2c1,x,n,n,n,n,x,x,x
COc1ccccc1NC(=O)CSc1nnc(-c2ccco2)o1,n,n,n,n,n,n,x,x
O=C(OCCN1CCN(C2CN(Cc3cn(Cc4ccccc4F)nn3)S(=O)(=O)C2)CC1)c1cc2ccccc2o1 (configuration not stated),x,n,n,n,n,n,x,x
O=C(Cn1nc(CNc2ccc(Cl)cc2)[n+]2c1CCCCC2)c1ccc(Br)cc1,29.9,n,n,n,n,n,n,n
CCCCNC(=O)O[C@H]1CC[C@@]23CCCN2C(=O)CCC[C@H]3C1,x,n,n,n,n,x,x,x
C#CCOCCOCCOCCNc1nc(N2CCN(C(=O)CCCCCCCCCCNC(=O)[C@H](CCCCN)n3cc(CCO)nn3)CC2)nc(N2CCN(C(=O)CCCCCCCCCCNC(=O)[C@@H]([C@H](C)O)n3cc(C)nn3)CC2)n1,45,x,x,x,x,x,29,13
CCN(CC)CCOc1ccc(/C(=C(\Cl)c2ccccc2)c2ccccc2)cc1,48.9,n,n,n,n,n,75.9,28.5
Nn1c(SCC(=O)Nc2cccc3ccccc23)nnc1-c1cc(-c2ccccc2)n[nH]1,x,n,n,n,n,n,x,x
Nc1nc(Sc2c([N+](=O)[O-])cc(C(F)(F)F)cc2[N+](=O)[O-])n[nH]1,58,n,n,n,n,n,79,98
O=C(O)/C=C\C(=O)Nc1cc(O)ccc1[N+](=O)[O-],n,n,n,n,n,n,x,x
COCC(=O)N1CCC(C(=O)NCC2COc3ccccc3O2)CC1 (configuration not stated),x,n,n,n,n,n,x,x
O=C1C(F)=CC(COC(c2ccccc2)(c2ccccc2)c2ccccc2)OC1n1cc(F)c(=O)[nH]c1=O (configuration not stated),42,n,n,n,n,n,101,97
CC1(C)CC(=O)C=C(c2ccccc2F)C1=O,x,n,n,n,n,n,x,x
COC(=O)[C@]12C[C@H](CC(=O)NCCC(C)C)C(=O)N(Cc3ccc(Cl)cc3Cl)C1=C[C@H](C1CCCC1)O[C@@H]2C,x,n,n,n,n,n,x,x
COc1cc(/C=C/C(=O)c2ccc(C)c([N+](=O)[O-])c2)cc(OC)c1O,65,n,n,n,n,n,79,72
CN(C)c1ccc(Cc2cc3c(O)ccc(O)c3cc(Cc3ccc(N(C)C)cc3)c2=O)cc1,87,63,79,51,35,76,95,47
COc1cnc(-c2ccccc2)nc1Sc1ccccc1,n,n,n,n,n,n,x,x
CCOC(=O)c1cc2c(=O)n3ccccc3nc2n(Cc2ccco2)c1=NC(=O)c1cccnc1,n,n,n,n,n,n,x,x
C#CCOCCOCCOCCNc1nc(N2CCN(C(=O)CCCCCCCCCCNC(=O)[C@@H]([C@H](C)O)n3cc(C)nn3)CC2)nc(N2CCN(C(=O)CCCCCCCCCCNC(=O)[C@@H]([C@H](C)O)n3cc(C)nn3)CC2)n1,40,n,n,n,n,n,n,n
Cc1sc2nc3ccc(NCc4ccco4)nn3c(=O)c2c1C,31,n,n,n,n,n,66,77
O=C(C=Cc1ccccn1)c1ccccc1O,66.7,n,n,n,n,n,98.6,88.8
SMILES,ABHD5 PLIN5 PPI,LEDGF integ inh,PRMT1 FP inh,UHRF1 binding,MBD2 inh,rCAG RNA binder,ABHD5 PLIN5 conf,HNF4 counter
O=c1c(O)c(-c2ccccc2)oc2cc(O)cc(O)c12,n,n,n,n,n,n,x,x
O=[N+]([O-])c1ccc(COc2cccc(CO)c2)cc1,x,n,n,n,n,n,x,x
CC1CC(C)(C)Nc2ccc(OC(=O)c3ccco3)cc21 (configuration not stated),28,n,n,n,n,n,71,61
O=c1[nH]cnc(O)c1C1C=CC=CC=C1,50,n,n,n,n,n,32,49
CCN1C(=O)N[C@H]2C[C@@H](c3ccccc3)[C@@H](C)[C@@H](C(=O)N3CCCC3)C[C@H]21,x,n,n,n,n,n,x,x
O=C(/C(=C/O)N=Nc1ccc(Cl)cc1)c1ccncc1,38,n,n,n,n,n,38,n
Fc1ccc(-c2nc3c4ccccc4ccn3c2Cc2cccc(F)c2)cc1,x,n,n,n,n,n,x,x
CCCCC(=O)Nc1cccc(C(=O)Nc2ccccc2C(=O)O)c1,95,n,n,n,n,n,n,n
Cc1ccc(N/C(=C\C(=O)c2ccccc2)C(=O)O)cc1,93,n,n,n,n,n,n,n
O=c1c2cc(N3CCOCC3)ccc2[nH]c(=S)n1Cc1cccc(Cl)c1,n,n,n,n,n,n,x,x
COc1ccc(/C=C/C(=O)c2ccc(C)c([N+](=O)[O-])c2)cc1O,40,n,n,n,n,n,80,73
Cc1cccc(-c2cccc3c4c([nH]c23)[C@@H]2C[C@H](N(C)C(=O)C3CCCCC3)[C@H]([C@H](C)O)CN2CC4)c1,x,n,n,n,n,n,x,x
Cc1ccc(S(=O)(=O)N2CCCCC2)cc1NC(=O)Cn1cnnn1,n,n,n,n,n,n,x,x
O=C(O)CCc1ccc(-c2ccc(Cl)cc2)o1,43,n,n,n,n,n,n,n
CCN(CC)C(=O)CC[C@H]1CC[C@]2(CCCN(Cc3ccncc3)C2)O1,x,n,n,n,n,n,x,x
Cc1ccc(O)c(C(=O)/C=C/c2ccc3c(c2)OCCCO3)c1,31.7,n,n,n,n,n,66.0,45.4

# Screening data as filed in PubChem.
